# Laboratory results taken from PubChem BioAssay.
# Several values for one entry are separate records, joined by “and”; a condition that tells them apart may be missing. Identical values can stand only once. Activity calls are given as the source filed them.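 Rule for the calls, unless noted: active = at least 20% inhibition of 6-phosphogluconate dehydrogenase activity; inactive = the rest.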
# Key:
# [1] = compounds altering viability of human ES cells (AID 493140; call rule not given here;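 note: cells exposed to compounds for four days before counting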); conditions: human embryonic stem cell survival screen; stronger effect = higher value
# [2] = molecular target: 6-phosphogluconate dehydrogenase, decarboxylating (Homo sapiens) (UniProt P52209); experiment: inhibition of human phosphogluconate dehydrogenase – biochemical, recombinant enzyme, NADPH absorbance, primary screen (AID 1159550); conditions: recombinant 6PGD, NADPH absorbance 341 nm; at 10 µM; stronger effect = higher value
# [3] = system: Aerobactin synthetase IucA (Klebsiella pneumoniae, hypervirulent); experiment: biochemical IucA inhibition screen of LOPAC library by absorbance (AID 1346212; call rule not given here;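 note: 100% = no compound wells and 0% = no enzyme wells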); conditions: IucA enzyme assay, absorbance (OD) readout; stronger effect = lower value;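 tested at 8 µM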
# [4] = viability loss with induced miR-34 in A549 – imaging, A549 dox-inducible miR-34, nuclei and caspase counts, primary screen (AID 1347080;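 active = compounds whose cell count with miR-34 switched on is under 0.7 times the count with it off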); conditions: A549 miR-34 inducible, Hoechst nuclei count, 48 h
# [5] = MELAS cybrid and Rieske KO viability enhancers – cell-based, MELAS cybrids, Rieske KO mouse fibroblasts, CellTiter-Glo, primary screen (AID 1508586;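 active = mean z-score across replicates of 1.96 or higher in either the MELAS or the Rieske mutant cell line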;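 note: z relative to plate mean and SD of compound and empty wells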); conditions: low glucose
# [6] = molecular target: NAD(+) hydrolase SARM1 (Homo sapiens) (UniProt Q6SZW1); experiment: blocking NAD cleavage by SARM1 SAM-TIR – cell lysate, NAD-Glo luminescence (AID 1508614;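 active = compound whose remaining NAD level is above about 45 nM, limit read from the data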;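 note: higher remaining NAD means stronger inhibition of SARM1 NADase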); conditions: SAM-TIR HEK293T lysate NADase, at 1 µM, stronger effect = higher value
# [7] = galactose survival enhancers in mitochondrial complex I cybrids – cell-based, galactose medium, ATP luminescence, primary screen (AID 1645843;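 active = z-score of at least 1.8 in each of two replicates, scored against plate mean and spread of sample wells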;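 note: positive z means more ATP and so rescue of galactose-driven cybrid death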); conditions: complex I mutant cybrid cells, 72 h, stronger effect = higher value
# [8] = P. berghei load reduction in hepatocytes – cell-based, HepG2, luciferase luminescence, HepG2 viability, primary screen (AID 624349; in the data active = parasite load remaining mostly below about 12%, no sharp cut-off; inactive = mostly above about 10%;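 note: 100% = mean of DMSO negative control wells on the same plate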); conditions: P. berghei liver stage in HepG2, luciferase luminescence, concentration not given here; parasite load remaining: stronger effect = lower value; viability: measured here: HepG2 viability without parasites
# [9] = EMT-state selective cytotoxicity in co-culture – imaging, PC-3E GFP, TEM4-18 mCherry, primary screen (AID 1345086;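 active = compounds killing one labelled cell type while sparing the other, by normalised counts and ratio limits, not self-fluorescent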;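 for all read-outs here: cells exposed to compound for 72 h before imaging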;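 for red/green cell ratio (normalised): normalised mesenchymal count divided by normalised epithelial count so high means epithelial killing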); conditions: PC-3E GFP / TEM4-18 mCherry co-culture, imaging cell counts, at 1 µM; for red/green cell ratio (normalised): actives lie on both sides
# [10] = compounds altering circadian rhythm period length – cell-based, LOPAC library, luminescence reporter (AID 2774; call rule not given here;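 note: values are relative to mean of DMSO wells on each plate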); conditions: circadian reporter cells, at 7 µM, actives lie on both sides
# [11] = system: Hepatitis C virus NS3 helicase; experiment: blockers of NS3h binding to ssDNA – biochemical, fluorescence polarization, LOPAC1280 library, primary screen (AID 687035; in the data active = inhibition above about 37%); conditions: Purified HCV NS3 helicase, Cy5-dT15 ssDNA binding fluorescence polarization; stronger effect = higher value; concentration not given here
# [12] = compounds altering Cy5-DNA-NS3h complex signal – biochemical, LOPAC1280, artefact control for HCV NS3 helicase inhibitor project (AID 687037; call rule not given here); conditions: Cy5-DNA-NS3h complex fluorescence interference counterscreen
# [13] = measured here: relative caspase fold change +Dox/-Dox
# [14] = measured here: total cells with miR-34 induction, stronger effect = lower value
# [15] = measured here: total cells without miR-34 induction
# [16] = MELAS cybrid survival, CellTiter-Glo 48 h, stronger effect = higher value
# [17] = Rieske KO mouse fibroblast survival, CellTiter-Glo 72 h
# [18] = measured here: epithelial PC-3E GFP cell survival
# [19] = measured here: mesenchymal TEM4-18 mCherry cell survival
# [20] = stronger effect = lower value, cell number ratio, induced over uninduced
# Chain of 6-phosphogluconate dehydrogenase, decarboxylating (Homo sapiens) (P52209 whole entry, looked up): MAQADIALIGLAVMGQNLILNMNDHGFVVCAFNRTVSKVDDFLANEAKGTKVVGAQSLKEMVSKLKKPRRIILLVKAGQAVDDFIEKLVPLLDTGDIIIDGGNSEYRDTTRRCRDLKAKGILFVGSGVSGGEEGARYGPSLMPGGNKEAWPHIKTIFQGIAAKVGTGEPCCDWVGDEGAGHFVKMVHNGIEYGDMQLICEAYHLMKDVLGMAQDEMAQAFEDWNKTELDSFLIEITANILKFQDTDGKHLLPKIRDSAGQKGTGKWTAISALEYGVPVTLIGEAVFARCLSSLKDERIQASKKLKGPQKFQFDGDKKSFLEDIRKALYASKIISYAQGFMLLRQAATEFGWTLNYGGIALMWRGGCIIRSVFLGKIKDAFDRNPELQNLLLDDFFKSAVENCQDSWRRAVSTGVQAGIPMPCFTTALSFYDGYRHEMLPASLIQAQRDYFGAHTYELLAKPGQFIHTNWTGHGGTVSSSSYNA
# Chain of NAD(+) hydrolase SARM1 (Homo sapiens) (Q6SZW1 whole entry, looked up): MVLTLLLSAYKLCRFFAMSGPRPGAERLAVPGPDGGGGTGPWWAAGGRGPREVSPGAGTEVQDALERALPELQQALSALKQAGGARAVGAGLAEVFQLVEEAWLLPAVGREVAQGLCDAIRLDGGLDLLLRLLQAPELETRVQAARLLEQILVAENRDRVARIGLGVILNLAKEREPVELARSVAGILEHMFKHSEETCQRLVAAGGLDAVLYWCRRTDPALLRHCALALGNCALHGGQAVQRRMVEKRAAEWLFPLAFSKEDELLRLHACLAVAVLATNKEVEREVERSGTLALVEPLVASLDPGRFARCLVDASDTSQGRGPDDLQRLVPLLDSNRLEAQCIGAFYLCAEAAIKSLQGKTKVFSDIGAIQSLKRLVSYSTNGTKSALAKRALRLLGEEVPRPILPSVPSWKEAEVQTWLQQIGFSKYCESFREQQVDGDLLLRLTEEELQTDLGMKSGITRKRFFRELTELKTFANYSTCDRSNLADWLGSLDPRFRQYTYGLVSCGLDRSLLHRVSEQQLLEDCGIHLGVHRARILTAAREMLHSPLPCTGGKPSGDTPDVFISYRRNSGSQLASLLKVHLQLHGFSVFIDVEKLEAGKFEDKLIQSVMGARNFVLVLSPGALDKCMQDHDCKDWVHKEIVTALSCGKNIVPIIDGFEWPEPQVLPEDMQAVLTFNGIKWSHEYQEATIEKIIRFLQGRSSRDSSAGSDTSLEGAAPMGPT
smiles,measurement,setting,value
O=C1CC[C@@]2(O)[C@H]3Cc4ccc(O)c5c4[C@@]2(CCN3CC2CC2)[C@H]1O5,survival,[1],16.1 (inactive)
same,inhibition,[2],9.6% (inactive)
same,remaining activity,[3],118% (inactive)
same,fold change,[4]; stronger effect = lower value,0.971 (inactive) and 0.94 (inactive) and 0.843 (inactive)
same,fold change,[4]; [13],1.34 and 1.14 and 0.908
same,cell count,[4]; [14],11000 and 9230 and 9370
same,cell count,[4]; [15],11300 and 9820 and 11100
same,z-score,[5]; [16],0.477 (inactive) and 0.601 (inactive)
same,z-score,[5]; [17],0.069 and -0.0949
same,remaining NAD,[6],10 nM (inactive)
same,z-score,[7],0.66 (inactive) and 0.275 (inactive)
CNC(=O)O/N=C/C(C)(C)SC,inhibition,[2],-1.92% (inactive)
O=c1ccc2cc(O[C@@H]3O[C@H](CO)[C@@H](O)[C@H](O)[C@H]3O)c(O)cc2o1,parasite load remaining,[8],71.6% (inactive)
same,viability,[8],71.7%
same,inhibition,[2],-2.58% (inactive)
same,red/green cell ratio (normalised),[9],1.25 (inactive)
same,red/green cell ratio (normalised),"[9]; counts scaled to control wells, 1 = unselective",0.97 (inactive)
same,normalised cell number,[9]; [18],0.87 and 1.04
same,normalised cell number,[9]; [19],1.09 and 1
CCCC(C)C1(CC)C(=O)NC(=S)NC1=O (stereo not given),inhibition,[2],-1.13% (inactive)
CC(C)N(C(=O)CCl)c1ccccc1,inhibition,[2],-9.5% (inactive)
Cc1c(O)c(C(=O)CC(C)C)c2oc3c(C(=O)CC(C)C)c(O)c(C)c(O)c3c2c1O,inhibition,[2],0.288% (inactive)
COc1ccc(C[C@H]2NC[C@H](O)[C@H]2OC(C)=O)cc1,parasite load remaining,[8],-43.5% (inactive) and -0.655% (inactive)
same,viability,[8],60.3% and 76.2%
same,inhibition,[2],-19.6% (inactive)
same,red/green cell ratio (normalised),[9],0.63 (inactive)
same,normalised cell number,[9]; [18],0.16
same,normalised cell number,[9]; [19],0.1
same,fold change,[4]; stronger effect = lower value,0.919 (inactive) and 1.04 (inactive)
same,fold change,[4]; [13],1.66
same,cell count,[4]; [14],1170 and 1230
same,cell count,[4]; [15],1270 and 1190
same,z-score,[7],-0.88 (inactive)
O=c1c2ccccc2[se]n1-c1ccccc1,period change,[10],-0.02 h (inactive)
same,survival,[1],0.417 (inactive)
same,parasite load remaining,[8],54.1% (inactive) and 46.2% (inactive)
same,viability,[8],93.6% and 69.7%
same,inhibition,[11],-2% (inactive)
same,fluorescence ratio (interference),[12],1 (inactive)
same,inhibition,[2],51.1% (active)
same,red/green cell ratio (normalised),[9],0.87 (inactive)
same,normalised cell number,[9]; [18],1.06
same,normalised cell number,[9]; [19],0.92
same,remaining activity,[3],-5.47% (active)
same,z-score,[5]; [16],-1.8
same,z-score,[5]; [17],2.16
same,remaining NAD,[6],10 nM (inactive)
same,z-score,[7],-1.44 (inactive)
c1cc2c(cc1[C@H]1OC[C@@H]3[C@H]1CO[C@H]3c1ccc3c(c1)OCO3)OCO2,inhibition,[2],-14.7% (inactive)
CN[C@H]1C[C@@H](N)[C@H](O)[C@@H](O[C@@H]2O[C@H](CO)[C@H](O)[C@@H]3OC4(O[C@H]23)O[C@H]([C@@H](N)CO)[C@H](O)[C@@H](O)[C@H]4O)[C@@H]1O (stereo not given in full),inhibition,[2],14.7% (inactive)
CC(=O)OC1CC(OC2C(O)CC(OC3C(O)CC(OC4CCC5(C)C(CCC6C5CC(O)C5(C)C(C7=CC(=O)OC7)CCC65O)C4)OC3C)OC2C)OC(C)C1OC1OC(CO)C(O)C(O)C1O (stereo not given),inhibition,[2],7.01% (inactive)
C[C@H]1CC[C@]2(NC1)O[C@H]1C[C@H]3[C@@H]4CC[C@H]5C[C@@H](O[C@@H]6O[C@H](CO)[C@H](O[C@@H]7O[C@H](CO)[C@@H](O)[C@H](O[C@@H]8OC[C@@H](O)[C@H](O)[C@H]8O)[C@H]7O[C@@H]7O[C@H](CO)[C@@H](O)[C@H](O)[C@H]7O)[C@H](O)[C@H]6O)CC[C@]5(C)[C@H]4CC[C@]3(C)[C@H]1[C@@H]2C,inhibition,[2],1.84% (inactive)
CC[C@@H](CO)NC(=O)[C@@H]1C=C2c3cccc4[nH]cc(c34)C[C@H]2N(C)C1,period change,[10],0.19 h (inactive)
same,parasite load remaining,[8],65.8% (inactive) and 65.3% (inactive) and 59.9% (inactive)
same,viability,[8],103% and 77.1% and 98.3%
same,inhibition,[11],-5% (inactive)
same,fluorescence ratio (interference),[12],1 (inactive)
same,inhibition,[2],10.6% (inactive)
same,red/green cell ratio (normalised),[9],0.98 (inactive)
same,normalised cell number,[9]; [18],0.88
same,normalised cell number,[9]; [19],0.87
same,remaining activity,[3],107% (inactive)
same,z-score,[5]; [16],0.332 (inactive)
same,z-score,[5]; [17],0.352
same,remaining NAD,[6],10 nM (inactive)
same,z-score,[7],0.87 (inactive) and -0.035 (inactive)
CCN1CC2(COC)C(O)CC(OC)C34C5CC6(O)C(OC)C(O)C(OC(C)=O)(C5C6OC(=O)c5ccccc5)C(C(OC)C23)C14 (stereo not given),inhibition,[2],17.1% (inactive)
C[C@]12C=CC(=O)C=C1CC[C@@H]1[C@@H]2CC[C@]2(C)C(=O)CC[C@@H]12,inhibition,[2],-9.35% (inactive)
Cc1nccc2c1[nH]c1ccccc12,period change,[10],0.11 h (inactive)
same,survival,[1],12.2 (inactive)
same,parasite load remaining,[8],94.4% (inactive) and 63.5% (inactive)
same,viability,[8],116% and 79%
same,inhibition,[11],-1% (inactive)
same,fluorescence ratio (interference),[12],1 (inactive)
same,inhibition,[2],-8.63% (inactive)
same,red/green cell ratio (normalised),[9],0.96 (inactive)
same,normalised cell number,[9]; [18],0.91
same,normalised cell number,[9]; [19],0.87
same,remaining activity,[3],99.4% (inactive)
same,fold change,[4]; stronger effect = lower value,0.91 (inactive) and 0.859 (inactive)
same,fold change,[4]; [20],0.856 (inactive)
same,fold change,[4]; [13],1.74 and 1.56 and 1.32
same,cell count,[4]; [14],8890 and 7490 and 7920
same,cell count,[4]; [15],9780 and 8760 and 9220
same,z-score,[7],-0.38 (inactive) and -0.595 (inactive)
CNC(=O)O/N=C(/C)SC,inhibition,[2],-23.1% (inactive)
C=C[C@H]1CN2CC[C@H]1C[C@@H]2[C@@H](O)c1ccnc2ccccc12,parasite load remaining,[8],63% (inactive)
same,viability,[8],116%
same,inhibition,[2],-5.19% (inactive)
same,fold change,[4]; [20],0.868 (inactive)
same,fold change,[4]; [13],1.48
same,cell count,[4]; [14],8930
same,cell count,[4]; [15],10300
same,remaining NAD,[6],10 nM (inactive)
C=C(C)[C@H]1Cc2c(ccc3c(=O)c4c(oc23)COc2cc(OC)c(OC)cc2-4)O1,inhibition,[2],-6.24% (inactive)
CCS(=O)CCSP(=O)(OC)OC (stereo not given),inhibition,[2],1.58% (inactive)
O=C(O)COc1ccc(Cl)cc1Cl,inhibition,[2],-20.1% (inactive)
same,red/green cell ratio (normalised),[9],1.22 (inactive)
same,normalised cell number,[9]; [18],0.89
same,normalised cell number,[9]; [19],1.08
